RN4220 kill = S. aureus RN4220 growth inhibition; OD600, 16 h; inhibition, % (no concentration beside the values); actives 0.33% (n = 330,000); AID 1259311; in the data active = inhibition above about 85%;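 note: plate controls were untreated cells for no effect and reference antibiotic for full effect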
SSB-PriA inh = K. pneumoniae PriA-SSBct interaction inhibition; AlphaScreen SSBct-PriA binding, biotinylated peptide; inhibition, % at 33 µM; actives 0.6% (n = 430,000); AID 1272365; in the data active = inhibition mostly above about 37%, no sharp cut-off; inactive = mostly below about 20%;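 note: plate controls were negative control peptide for no effect and reference peptide for full effect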
CCHFV vOTU inh = CCHFV vOTU protease inhibition; Pep-AMC fluorescence; inhibition, % at 11.5 µM; actives 0.55% (n = 370,000); AID 651958; in the data active = inhibition above about 30%; note: 0% = vehicle wells with enzyme and 100% = no enzyme wells
Sa ugtP lethal = compounds lethal to S. aureus RN4220 ugtP deletion mutant. growth inhibition, % (test concentration not listed). OD600 growth, 16 h. actives 0.54% (n = 330,000); in the data active = growth inhibition above about 68%;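 note: plate controls were untreated wells for no effect and antibiotic for full effect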
DUSP3 inh = blocks human VHR1 dual specificity phosphatase | inhibition, % at 13.3 µM | AID 1654 | P51452 | recombinant VHR phosphatase, pNPP absorbance | actives 0.52% (n = 290,000); in the data active = inhibition above about 50%
Target sequence (P51452 whole entry, looked up): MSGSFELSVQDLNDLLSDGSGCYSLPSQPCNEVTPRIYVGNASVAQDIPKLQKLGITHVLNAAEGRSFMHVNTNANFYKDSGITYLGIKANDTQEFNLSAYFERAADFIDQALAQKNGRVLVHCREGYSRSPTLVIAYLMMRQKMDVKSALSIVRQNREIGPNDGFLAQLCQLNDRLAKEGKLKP
* hit, by the source's call; i = inactive; · = no result given; ! = not active in a repeat. An excerpt weighted towards active compounds, which were near 1.5% of everything screened.

SMILES	RN4220 kill	SSB-PriA inh	CCHFV vOTU inh	Sa ugtP lethal	DUSP3 inh
COc1ccccc1-c1nc(C#N)c(N2CCN(Cc3ccccc3)CC2)o1	-5	41*	-7	-15	-8
Fc1ccc(-c2cc(C(F)(F)C(F)F)[nH]n2)cc1	-1	-12	0	86*	-11
O=C(Nc1cc2ccccc2cc1NC(=O)c1ccc(Br)s1)c1ccc(Br)s1	·	-21	·	·	·
COc1ccc(CC2(C)OC(c3ccc([N+](=O)[O-])cc3)=NN2C(C)=O)cc1 (stereo not given)	7	45*	-6	3	-22
Nn1cnnc1NN=Cc1ccc(Cl)cc1Cl	-4	0	·	2	·
CSc1cccc(NC(=O)c2cc(=O)[nH]cn2)c1	·	-24	·	·	·
O=C(NCC1(c2ccccc2)CCOCC1)C(=O)Nc1ccc2c(c1)OCCO2	·	-5	·	·	·
Cc1noc(Cc2c[nH]c3ccccc23)n1	·	-11	·	·	·
CCOC(=O)c1cc(CC)sc1NC(=O)C(c1ccccc1)c1ccccc1	0	-17	6	89*	-1
COc1cccc(Nc2c(Nc3cccc(OC)c3)c(=O)c2=O)c1	0	-8	6	0	59*
CC(C)(C)NC(=O)C(c1ccncc1)N(Cc1cccs1)C(=O)Cn1nnc(-c2ccc(F)cc2)n1 (stereo not given)	-1	10	9	2	53*
CCCCn1c(N)c(-c2nc3ccccc3o2)c2c([N+](=O)[O-])nn(CC)c(=O)c21	3	-9	-7	0	5
COc1cc(NS(=O)(=O)c2ccc(Nc3nc(-c4ccccn4)cs3)cc2)nc(OC)n1	-3	11	-2	90*	29
O=C(/C=C\c1ccc2c(c1)OCO2)NCc1nnnn1-c1ccc(F)cc1	·	-1	·	·	·
NC(=O)c1ccccc1NC(=O)c1ncc(-c2ccc(Cl)cc2)o1	·	-4	·	·	·
CCCCC[C@@H](C)N1C[C@@H](COCc2ccccc2)Oc2cc(N3CCC[C@H]3CO)ccc2S1(=O)=O	·	·	28	·	·
COc1ccc(CCNC(=O)c2cc(=O)c(OC)co2)cc1	·	-19	·	·	·
CCOc1ccccc1CNc1ccc(O)cc1	2	10	48*	0	12
COc1ccc(OC(=O)COc2cc(C)ccc2C)cc1	·	-15	-7	·	16
O=C(NCCn1ccnc1-c1ncccn1)C1CC(=O)N(c2ccc(F)cc2)C1 (stereo not given)	·	116*	·	·	·
Cc1cccn2cc(CCNS(=O)(=O)c3cccc(F)c3)nc12	·	-4	·	·	·
O=c1nc(NN=Cc2ccccn2)cn[nH]1	·	82*	·	·	·
O=C(COc1ccc(Cl)cc1)Nc1ccn2nccc2c1	·	-14	·	·	·
COc1cc(OC)cc(C(=O)N2CCN(c3nccn3-c3cccc(Cl)c3)CC2)c1	·	40*	·	·	·
O=C(Nc1ccc(Cl)c(Cl)c1)C1=Cc2ccccc2OC1	86*	-41	2	98*	16
SMILES	RN4220 kill	SSB-PriA inh	CCHFV vOTU inh	Sa ugtP lethal	DUSP3 inh
CS(=O)(=O)N(CC(=O)N1CCCCC1)Cc1ccccc1	·	59*	-4	·	-15
Cc1cc(C(=O)NNC(=O)COc2ccccc2Cl)n[nH]1	1	-7	-2	4	51*
C[C@H](O)CN1CCN(S(=O)(=O)c2ccc(F)cc2)CC1	·	1	·	·	·
CC(C)(C)c1cc(C(=O)NN=Cc2ccccc2O)n(-c2ccccc2)n1	68	-19	·	100*	·
Cn1cc(C(c2ccccn2)c2cn(C)c3ccccc23)c2ccccc21	-12	50*	6	49	-32
COc1ccc(CC(=O)Oc2cc(C)ccc2C)cc1	2	-4	-1	6	58*
O=[N+]([O-])c1ccc(NN=C2CC3CC=CC23)c([N+](=O)[O-])c1 (stereo not given)	35	52*	·	19	·
CS(=O)(=O)CCC(N)c1nc(Cc2ccccc2)no1 (stereo not given)	·	5	·	·	·
O=C(CNC(=O)c1ccc(S(=O)(=O)N2CCCC2)cc1)N/N=C\c1cccc([N+](=O)[O-])c1	·	0	·	·	·
COc1ccc(CCNC(=O)c2cc(-c3ccncc3)nc3c(Cl)cccc23)cc1OC	-5	9	22	-4	53*
CNc1ccc(Br)cc(C(=O)/C=C/c2cccc(OC)c2)c1=O	4	4	20	-6	22
CCCC(CNC(CNC)C(C)CC)NCCc1cc(C(F)(F)F)cc(C(F)(F)F)c1 (stereo not given)	-3	·	·	-4	·
Cc1nc2cc(C(=O)NCc3ccc4c(c3)OCO4)ccc2n1-c1ccc(Br)cc1	-16	7	-3	96*	-1
O=C(NCCN1CCOC(c2ccccc2)C1)c1ccc(Cl)c(Cl)c1 (stereo not given)	·	-8	·	·	·
CCOc1ccc(N)c([N+](=O)[O-])c1	·	39*	·	·	·
CCOc1ccc2nc(SCC(=O)N3CCCc4ccccc43)sc2c1	5	-7	4	85*	6
Cc1cc(C=O)c(C)n1-c1ccc(NC2CCCC2)c([N+](=O)[O-])c1	1	68*	-8	6	·
COc1cccc(C(=O)N2CCN(c3ccc(-c4ccccn4)nn3)CC2)c1OC	·	94*	·	·	·
N#Cc1cccnc1N1CCC(CNC(=O)C2c3ccccc3Oc3ccccc32)CC1	·	-10	·	·	·
COC(=O)c1ccc(NC(=O)c2cn(C)cc3c(=O)n(-c4ccccc4)nc2-3)cc1	·	8	·	·	·
Cc1oc(-c2ccccc2F)nc1CS(=O)(=O)CC(=O)NCCN1CCCC1	-5	-12	-8	-4	53*
CC1CN(C(=O)COC(=O)c2ccc(F)cc2Cl)CC(C)O1 (stereo not given)	1	-19	12	2	50*
CC(=O)Nc1ccc(S(=O)(=O)c2ccc([N+](=O)[O-])cc2)cc1	97*	0	9	72	23
CCOC(=O)C1=C(C)NC(=O)NC1c1ccc(-c2ccc(F)cc2)o1 (stereo not given)	1	7	-2	2	52*
COC(=O)C(=NNc1ccc(Cl)cc1)Sc1nnc(-c2ccc(OC)cc2)n1C	6	116*	·	-3	·
Cc1cc(NC(=O)C(=O)NC(c2ccccc2)c2ccccc2)no1	·	-15	·	·	·
CCOc1ccc(CC(=O)Nc2nc(-c3ccccn3)cs2)cc1	·	58*	·	·	·
O=C(Nc1nc(-c2ccccn2)cs1)c1ccc(Cl)c([N+](=O)[O-])c1	·	58	·	·	·
CCC(=C(c1ccc(OC)cc1)c1ccc(OC)cc1)c1cn(CC(O)CN2CCN(C)CC2)c2ccccc12 (stereo not given)	16	55*	11	40	10

Source: PubChem BioAssay (several laboratories)
